Source: the supplement of paper PMC10849652
Targets with a hit are over-represented here; the source holds about 7,900 in all. About 0.6% of all pairs of compound and target were hits.

Experiments:
Assay in all cases: log2 fold change, soluble protein after heating vs DMSO (PISA); higher = thermal stabilisation; K562 cells, 10 uM, 30 min; active = over 0.2 and 3.5 SD of the protein, either way, in both replicates (recomputed)
[1] = compound: CS(=O)(=O)c1ccc(-c2cnc(N)c(C(=O)Nc3ccccc3)n2)cc1
Procedure, shortened: (§1)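 Aliquots of K562 cells (2×10^6 cells/mL) treated with 10 μM compound for 30 min were heated for 3 min over 48°C-58°C. After pooling and extraction in PBS with 0.5% NP-40 at 4°C, soluble protein from a 21,000xg, 90 min spin was quantified by TMTpro 16plex LC-MS/MS with channel sums equalised. Thermal stability is expressed against control samples, from duplicates, as a log2 fold change.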

crizotinib = compound: C[C@@H](Oc1cc(-c2cnn(C3CCNCC3)c2)cnc1N)c1c(Cl)ccc(F)c1Cl [crizotinib]
Procedure, shortened: as §1

[2] = compound: C[C@@H]1COCCN1C2=NC(=NC(=C2)C3(CC3)S(=O)(=O)C)C4=C5C=CNC5=CC=C4
Procedure, shortened: as §1

[3] = compound: C[C@H](C1=CC=C(C=C1)C(=O)NC2=C3C=CNC3=NC=C2)N
Procedure, shortened: as §1

duvelisib = compound: C[C@H](Nc1ncnc2nc[nH]c12)c1cc2cccc(Cl)c2c(=O)n1-c1ccccc1 [duvelisib]
Procedure, shortened: as §1

gandotinib = compound: Cc1cc(Nc2cc(CN3CCOCC3)c3nc(C)c(Cc4ccc(Cl)cc4F)n3n2)n[nH]1 [gandotinib]
Procedure, shortened: as §1

tozasertib = compound: Cc1cc(Nc2cc(N3CCN(C)CC3)nc(Sc3ccc(NC(=O)C4CC4)cc3)n2)n[nH]1 [tozasertib]
Procedure, shortened: as §1

[4] = compound: Cc1cc(SCc2sc(-c3ccc(C(F)(F)F)cc3)nc2C)ccc1OCC(=O)O
Procedure, shortened: as §1

doramapimod = compound: Cc1ccc(-n2nc(C(C)(C)C)cc2NC(=O)Nc2ccc(OCCN3CCOCC3)c3ccccc23)cc1 [doramapimod]
Procedure, shortened: as §1

ispinesib = compound: Cc1ccc(C(=O)N(CCCN)[C@@H](c2nc3cc(Cl)ccc3c(=O)n2Cc2ccccc2)C(C)C)cc1 [ispinesib]
Procedure, shortened: as §1

bafetinib = compound: Cc1ccc(NC(=O)c2ccc(CN3CC[C@H](N(C)C)C3)c(C(F)(F)F)c2)cc1Nc1nccc(-c2cncnc2)n1 [bafetinib]
Procedure, shortened: as §1

[5] = compound: Cc1cccc(CC(=O)N2CCc3c2ccc(-c2cn(C)c4ncnc(N)c24)c3F)n1
Procedure, shortened: as §1

nilotinib = compound: Cc1cn(-c2cc(NC(=O)c3ccc(C)c(Nc4nccc(-c5cccnc5)n4)c3)cc(C(F)(F)F)c2)cn1 [nilotinib]
Procedure, shortened: as §1

[6] = compound: Cc1nc(Nc2n[nH]c3c2CN(C(=O)N[C@H](CN(C)C)c2ccccc2)C3(C)C)c2sccc2n1
Procedure, shortened: as §1

dasatinib = compound: Cc1nc(Nc2ncc(C(=O)Nc3c(C)cccc3Cl)s2)cc(N2CCN(CCO)CC2)n1 [dasatinib]
Procedure, shortened: as §1

[7] = compound: Cc1ncc(-c2ccnc(Nc3ccc(S(C)(=O)=O)cc3)n2)n1C(C)C
Procedure, shortened: as §1

[8] = compound: Cn1cc(-c2ccc3c(c2)CCN3C(=O)Cc2cccc(C(F)(F)F)c2)c2c(N)ncnc21
Procedure, shortened: as §1

[9] = compound: Cn1cc(-c2ccc3nnc(C(F)(F)c4ccc5ncccc5c4)n3n2)cn1
Procedure, shortened: as §1

tipifarnib = compound: Cn1cncc1[C@@](N)(c1ccc(Cl)cc1)c1ccc2c(c1)c(-c1cccc(Cl)c1)cc(=O)n2C [tipifarnib]
Procedure, shortened: as §1

mubritinib = compound: FC(F)(F)c1ccc(/C=C/c2nc(COc3ccc(CCCCn4ccnn4)cc3)co2)cc1 [mubritinib]
Procedure, shortened: as §1

Measured: log2 fold change

RRS1 (UniProt Q15050)
Chain of UniProt Q15050 (Q15050 whole entry, looked up): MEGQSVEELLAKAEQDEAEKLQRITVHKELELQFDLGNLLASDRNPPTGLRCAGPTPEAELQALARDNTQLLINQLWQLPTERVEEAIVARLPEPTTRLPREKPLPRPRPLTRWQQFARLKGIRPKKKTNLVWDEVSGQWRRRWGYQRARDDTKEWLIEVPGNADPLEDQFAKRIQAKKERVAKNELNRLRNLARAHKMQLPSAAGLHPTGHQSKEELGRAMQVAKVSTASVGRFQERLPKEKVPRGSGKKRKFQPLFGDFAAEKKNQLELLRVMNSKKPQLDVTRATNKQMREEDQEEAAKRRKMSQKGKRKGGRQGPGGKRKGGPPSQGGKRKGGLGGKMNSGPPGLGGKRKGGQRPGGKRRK
inactive: [1] -0.022 | crizotinib 0 | [2] -0.365 | [3] 0.304 | duvelisib -0.181 | gandotinib 0.089 | tozasertib 0.094 | [4] -0.034 | doramapimod 0.235 | ispinesib 0.019 | bafetinib 0.121 | [5] -0.125 | nilotinib -0.024 | [6] 0.073 | dasatinib 0.161 | [7] 0.267 | [8] -0.431 | [9] -0.165 | tipifarnib 0.105 | mubritinib -0.226

RBM8A (UniProt Q9Y5S9)
active: crizotinib 0.287
inactive: [1] 0.012 | [2] 0.007 | [3] 0.025 | duvelisib 0.019 | gandotinib 0.069 | tozasertib -0.015 | [4] 0.025 | doramapimod -0.078 | ispinesib 0.099 | bafetinib -0.013 | [5] -0.014 | nilotinib -0.047 | [6] -0.063 | dasatinib 0.001 | [7] 0.126 | [8] -0.02 | [9] 0.065 | tipifarnib 0.019 | mubritinib 0.013

RRAS2 isoform 4 (UniProt P62070)
Chain of UniProt P62070 (P62070 whole entry, looked up): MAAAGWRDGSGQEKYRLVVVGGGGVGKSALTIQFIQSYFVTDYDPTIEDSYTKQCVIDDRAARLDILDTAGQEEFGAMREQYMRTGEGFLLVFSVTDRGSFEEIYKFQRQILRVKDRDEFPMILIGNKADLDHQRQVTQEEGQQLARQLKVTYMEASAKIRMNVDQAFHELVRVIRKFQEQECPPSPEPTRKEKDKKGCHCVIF
inactive: [1] 0.044 | crizotinib 0.162 | [2] -0.001 | [3] -0.152 | duvelisib -0.002 | gandotinib -0.016 | tozasertib -0.048 | [4] -0.042 | doramapimod 0.012 | ispinesib -0.019 | bafetinib -0.05 | [5] -0.082 | nilotinib 0.111 | [6] -0.021 | dasatinib 0.066 | [7] 0.025 | [8] 0.062 | [9] -0.03 | tipifarnib 0.088 | mubritinib -0.025

RGS10 (UniProt O43665)
Chain of UniProt O43665 (O43665 whole entry, looked up): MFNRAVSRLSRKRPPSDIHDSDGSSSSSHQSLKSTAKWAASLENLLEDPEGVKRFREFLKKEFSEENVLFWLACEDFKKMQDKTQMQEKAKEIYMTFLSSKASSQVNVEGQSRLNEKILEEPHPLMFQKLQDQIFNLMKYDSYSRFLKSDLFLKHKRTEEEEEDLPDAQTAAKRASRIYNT
inactive: [1] 0.014 | crizotinib -0.045 | [2] 0.012 | [3] -0.231 | duvelisib 0.008 | gandotinib -0.023 | tozasertib 0.053 | [4] 0.024 | doramapimod 0.006 | ispinesib 0.017 | bafetinib -0.08 | [5] 0.032 | nilotinib -0.057 | [6] 0.002 | dasatinib -0.034 | [7] 0.009 | [8] 0.126 | [9] -0.031 | tipifarnib -0.043 | mubritinib -0.019

RCC1 isoform 2 (UniProt P18754)
Chain of UniProt P18754 (P18754 whole entry, looked up): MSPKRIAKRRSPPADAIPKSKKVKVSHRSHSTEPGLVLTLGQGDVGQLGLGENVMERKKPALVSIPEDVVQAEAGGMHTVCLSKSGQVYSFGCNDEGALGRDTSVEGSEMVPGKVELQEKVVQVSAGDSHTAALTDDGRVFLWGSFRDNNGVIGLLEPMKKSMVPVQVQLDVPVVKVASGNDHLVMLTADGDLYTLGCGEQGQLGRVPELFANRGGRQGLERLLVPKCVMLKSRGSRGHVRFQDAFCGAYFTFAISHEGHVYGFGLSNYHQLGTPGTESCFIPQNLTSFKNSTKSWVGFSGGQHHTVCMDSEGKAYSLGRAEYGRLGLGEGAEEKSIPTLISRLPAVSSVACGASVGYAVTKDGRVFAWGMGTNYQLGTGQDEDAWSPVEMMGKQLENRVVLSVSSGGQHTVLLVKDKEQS
inactive: crizotinib -0.032 | [2] 0.13 | [3] -0.04 | duvelisib 0.158 | gandotinib -0.1 | tozasertib -0.002 | [4] 0.154 | doramapimod -0.008 | ispinesib -0.007 | bafetinib 0.013 | [5] 0.002 | nilotinib 0.069 | [6] -0.137 | dasatinib -0.159 | [7] 0 | [8] 0.139 | [9] -0.004 | tipifarnib -0.112 | mubritinib 0.296
active: [1] 0.418

RPS3A (UniProt P61247)
inactive: [1] -0.064 | crizotinib 0.022 | [2] -0.182 | [3] 0.196 | duvelisib -0.09 | gandotinib 0.175 | tozasertib 0.016 | [4] 0.029 | doramapimod 0.044 | ispinesib -0.072 | bafetinib 0.243 | [5] -0.031 | nilotinib 0 | [6] 0.201 | dasatinib 0.099 | [7] -0.033 | [8] -0.127 | [9] -0.045 | tipifarnib 0.096 | mubritinib -0.058

RPP14 (UniProt O95059)
Chain of UniProt O95059 (O95059 whole entry, looked up): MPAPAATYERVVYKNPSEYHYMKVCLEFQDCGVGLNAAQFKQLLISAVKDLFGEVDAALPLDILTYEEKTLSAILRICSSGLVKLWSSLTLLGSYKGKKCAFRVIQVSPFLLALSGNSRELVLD
inactive: [1] -0.048 | crizotinib -0.046 | [2] 0.019 | [3] -0.076 | duvelisib -0.019 | gandotinib -0.119 | tozasertib 0.052 | [4] -0.054 | doramapimod 0.06 | ispinesib 0.03 | bafetinib 0.045 | [5] 0 | nilotinib -0.014 | [6] 0.019 | dasatinib 0.063 | [7] -0.013 | [8] -0.078 | [9] -0.054 | tipifarnib 0.003 | mubritinib -0.084

RPTOR (UniProt Q8N122)
Chain of UniProt Q8N122 (Q8N122 whole entry, looked up): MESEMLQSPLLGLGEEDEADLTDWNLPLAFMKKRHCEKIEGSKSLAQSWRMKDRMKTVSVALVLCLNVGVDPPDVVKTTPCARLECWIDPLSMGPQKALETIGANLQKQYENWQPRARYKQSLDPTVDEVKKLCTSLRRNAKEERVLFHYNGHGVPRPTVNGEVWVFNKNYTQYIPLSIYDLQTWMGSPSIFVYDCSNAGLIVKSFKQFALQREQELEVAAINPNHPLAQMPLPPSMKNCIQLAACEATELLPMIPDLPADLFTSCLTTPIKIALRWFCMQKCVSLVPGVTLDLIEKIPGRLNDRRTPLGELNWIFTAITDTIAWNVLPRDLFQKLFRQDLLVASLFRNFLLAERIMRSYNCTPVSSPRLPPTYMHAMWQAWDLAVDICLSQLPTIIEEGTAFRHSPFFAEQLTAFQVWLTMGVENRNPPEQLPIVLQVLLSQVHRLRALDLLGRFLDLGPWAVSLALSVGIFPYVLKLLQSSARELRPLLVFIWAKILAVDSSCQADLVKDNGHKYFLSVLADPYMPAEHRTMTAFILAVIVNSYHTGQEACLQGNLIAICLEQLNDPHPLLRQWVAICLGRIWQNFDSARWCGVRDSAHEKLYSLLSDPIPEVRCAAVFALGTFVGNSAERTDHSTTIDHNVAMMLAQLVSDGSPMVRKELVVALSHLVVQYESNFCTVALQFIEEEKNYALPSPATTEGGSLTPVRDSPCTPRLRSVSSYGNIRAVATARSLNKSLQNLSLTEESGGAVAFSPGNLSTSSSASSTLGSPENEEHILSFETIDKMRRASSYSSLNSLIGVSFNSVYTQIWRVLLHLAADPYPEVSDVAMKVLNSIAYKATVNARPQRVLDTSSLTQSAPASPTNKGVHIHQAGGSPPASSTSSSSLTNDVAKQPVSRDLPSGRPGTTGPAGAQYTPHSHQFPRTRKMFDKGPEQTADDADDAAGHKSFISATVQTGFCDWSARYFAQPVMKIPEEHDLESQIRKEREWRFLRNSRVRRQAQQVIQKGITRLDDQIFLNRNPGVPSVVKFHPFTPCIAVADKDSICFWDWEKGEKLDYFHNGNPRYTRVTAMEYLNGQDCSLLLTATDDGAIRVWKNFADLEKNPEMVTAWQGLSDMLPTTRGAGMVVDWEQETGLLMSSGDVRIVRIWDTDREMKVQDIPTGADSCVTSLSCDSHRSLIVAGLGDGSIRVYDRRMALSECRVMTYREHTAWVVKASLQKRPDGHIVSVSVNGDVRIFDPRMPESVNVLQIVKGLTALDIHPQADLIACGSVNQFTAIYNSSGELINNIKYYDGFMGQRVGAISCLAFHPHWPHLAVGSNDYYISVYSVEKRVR
inactive: [1] 0.012 | crizotinib -0.188 | [2] -0.031 | [3] 0.033 | duvelisib 0.045 | gandotinib -0.115 | tozasertib 0 | [4] 0.01 | doramapimod -0.009 | ispinesib -0.114 | bafetinib -0.005 | [5] 0.034 | nilotinib -0.085 | [6] -0.103 | dasatinib -0.103 | [7] -0.045 | [8] -0.107 | [9] 0.009 | tipifarnib -0.062 | mubritinib 0.033

SIDT2 isoform 2 (UniProt Q8NBJ9)
Chain of UniProt Q8NBJ9 (Q8NBJ9 whole entry, looked up): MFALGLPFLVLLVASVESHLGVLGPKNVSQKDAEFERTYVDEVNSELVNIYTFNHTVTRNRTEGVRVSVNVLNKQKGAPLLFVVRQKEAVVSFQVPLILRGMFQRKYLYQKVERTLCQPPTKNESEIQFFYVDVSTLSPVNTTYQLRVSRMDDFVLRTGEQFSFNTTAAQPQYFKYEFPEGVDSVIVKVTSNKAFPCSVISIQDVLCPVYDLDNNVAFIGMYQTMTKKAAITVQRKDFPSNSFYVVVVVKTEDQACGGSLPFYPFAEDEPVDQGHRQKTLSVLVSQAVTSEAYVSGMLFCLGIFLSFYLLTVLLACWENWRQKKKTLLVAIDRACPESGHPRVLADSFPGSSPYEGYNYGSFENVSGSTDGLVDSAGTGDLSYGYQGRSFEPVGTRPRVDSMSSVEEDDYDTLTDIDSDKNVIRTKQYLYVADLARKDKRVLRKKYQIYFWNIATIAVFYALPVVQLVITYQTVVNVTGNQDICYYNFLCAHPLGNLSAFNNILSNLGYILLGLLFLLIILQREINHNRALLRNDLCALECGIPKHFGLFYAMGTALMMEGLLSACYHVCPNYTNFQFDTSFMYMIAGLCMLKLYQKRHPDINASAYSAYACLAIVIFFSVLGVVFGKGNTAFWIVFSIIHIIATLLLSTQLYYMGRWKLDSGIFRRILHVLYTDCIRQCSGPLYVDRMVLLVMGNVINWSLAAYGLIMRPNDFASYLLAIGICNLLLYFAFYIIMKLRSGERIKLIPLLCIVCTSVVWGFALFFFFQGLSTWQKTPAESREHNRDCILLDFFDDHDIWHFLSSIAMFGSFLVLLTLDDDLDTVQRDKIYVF
inactive: [1] 0.132 | crizotinib -0.026 | [2] -0.017 | [3] -0.004 | duvelisib 0.059 | gandotinib 0.006 | tozasertib 0.004 | [4] -0.186 | doramapimod 0.254 | ispinesib -0.143 | bafetinib -0.24 | [5] -0.025 | nilotinib -0.005 | [6] 0.104 | dasatinib 0.041 | [7] 0.025 | [8] -0.003 | [9] 0.038 | tipifarnib 0.073 | mubritinib -0.001

ROR2 (UniProt Q01974)
inactive: [1] 0.028 | crizotinib 0.007 | [2] 0.081 | [3] -0.031 | duvelisib 0.049 | gandotinib -0.007 | tozasertib -0.025 | [4] 0.097 | doramapimod -0.04 | ispinesib 0.083 | bafetinib 0.024 | [5] 0.052 | nilotinib 0.009 | [6] -0.105 | dasatinib -0.124 | [7] 0.063 | [8] 0.043 | [9] -0.041 | tipifarnib 0.03 | mubritinib 0.029

RANBP2 (UniProt P49792)
inactive: [1] -0.016 | crizotinib 0.009 | [2] -0.011 | [3] 0.103 | duvelisib 0.065 | gandotinib -0.066 | tozasertib 0.013 | [4] -0.003 | doramapimod 0.043 | ispinesib -0.031 | bafetinib -0.092 | [5] 0.197 | nilotinib -0.05 | [6] 0.087 | dasatinib -0.011 | [7] -0.043 | [8] -0.047 | [9] -0.051 | tipifarnib -0.036 | mubritinib -0.073

RABGGTA (UniProt Q92696)
inactive: [1] -0.035 | crizotinib -0.076 | [2] 0.046 | [3] -0.058 | duvelisib 0.045 | gandotinib -0.004 | tozasertib -0.036 | [4] -0.008 | doramapimod 0.017 | ispinesib 0.026 | bafetinib -0.019 | [5] 0.027 | nilotinib 0.033 | [6] -0.088 | dasatinib 0.076 | [7] -0.076 | [8] 0.089 | [9] -0.015 | tipifarnib 0.08 | mubritinib 0.002

SAMSN1 isoform 3 (UniProt Q9NSI8)
Chain of UniProt Q9NSI8 (Q9NSI8 whole entry, looked up): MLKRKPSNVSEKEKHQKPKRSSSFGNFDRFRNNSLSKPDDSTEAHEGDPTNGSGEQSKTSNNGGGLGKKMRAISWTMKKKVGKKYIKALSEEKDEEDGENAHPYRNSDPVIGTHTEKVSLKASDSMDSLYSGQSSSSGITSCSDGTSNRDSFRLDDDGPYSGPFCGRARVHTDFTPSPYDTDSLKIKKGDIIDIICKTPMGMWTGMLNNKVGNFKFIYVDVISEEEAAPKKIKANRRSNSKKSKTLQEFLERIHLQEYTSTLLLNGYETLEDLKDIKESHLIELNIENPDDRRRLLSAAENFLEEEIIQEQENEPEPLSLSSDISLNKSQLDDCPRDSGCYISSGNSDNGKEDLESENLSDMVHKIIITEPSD
inactive: [1] 0.024 | crizotinib -0.082 | [2] 0.043 | [3] -0.027 | duvelisib 0.006 | gandotinib -0.077 | tozasertib -0.013 | [4] 0.019 | doramapimod -0.052 | ispinesib -0.069 | bafetinib -0.049 | [5] 0.04 | nilotinib -0.036 | [6] -0.169 | dasatinib -0.09 | [7] 0.02 | [8] 0.029 | [9] 0.037 | tipifarnib -0.015 | mubritinib 0.048

RAVER1 (UniProt E9PAU2)
inactive: [1] 0.061 | crizotinib 0.049 | [2] 0.188 | [3] -0.381 | duvelisib 0.066 | gandotinib -0.091 | tozasertib 0.264 | [4] 0.132 | doramapimod 0.002 | ispinesib -0.171 | bafetinib -0.155 | [5] 0 | nilotinib -0.091 | [6] -0.319 | dasatinib -0.309 | [7] -0.299 | [8] 0.155 | [9] 0.011 | tipifarnib -0.351 | mubritinib 0.134

SCD (UniProt O00767)
Chain of UniProt O00767 (O00767 whole entry, looked up): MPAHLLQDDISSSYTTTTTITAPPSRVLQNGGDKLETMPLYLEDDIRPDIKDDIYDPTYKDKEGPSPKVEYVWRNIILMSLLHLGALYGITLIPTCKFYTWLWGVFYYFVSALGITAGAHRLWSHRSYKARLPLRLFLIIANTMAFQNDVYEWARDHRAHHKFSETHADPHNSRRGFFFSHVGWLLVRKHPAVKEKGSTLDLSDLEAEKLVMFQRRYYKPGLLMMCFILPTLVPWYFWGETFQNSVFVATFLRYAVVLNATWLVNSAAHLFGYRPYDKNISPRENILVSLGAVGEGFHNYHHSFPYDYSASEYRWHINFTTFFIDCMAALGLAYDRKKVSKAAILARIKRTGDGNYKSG
inactive: [1] 0.024 | crizotinib -0.2 | [2] -0.06 | [3] -0.068 | duvelisib 0.007 | gandotinib -0.061 | tozasertib -0.07 | [4] -0.119 | doramapimod -0.028 | ispinesib -0.319 | bafetinib -0.153 | [5] 0.109 | nilotinib -0.063 | [6] -0.007 | dasatinib -0.026 | [7] -0.019 | [8] 0.013 | [9] 0.034 | tipifarnib 0.075 | mubritinib 0.019

SAAL1 (UniProt Q96ER3)
Chain of UniProt Q96ER3 (Q96ER3 whole entry, looked up): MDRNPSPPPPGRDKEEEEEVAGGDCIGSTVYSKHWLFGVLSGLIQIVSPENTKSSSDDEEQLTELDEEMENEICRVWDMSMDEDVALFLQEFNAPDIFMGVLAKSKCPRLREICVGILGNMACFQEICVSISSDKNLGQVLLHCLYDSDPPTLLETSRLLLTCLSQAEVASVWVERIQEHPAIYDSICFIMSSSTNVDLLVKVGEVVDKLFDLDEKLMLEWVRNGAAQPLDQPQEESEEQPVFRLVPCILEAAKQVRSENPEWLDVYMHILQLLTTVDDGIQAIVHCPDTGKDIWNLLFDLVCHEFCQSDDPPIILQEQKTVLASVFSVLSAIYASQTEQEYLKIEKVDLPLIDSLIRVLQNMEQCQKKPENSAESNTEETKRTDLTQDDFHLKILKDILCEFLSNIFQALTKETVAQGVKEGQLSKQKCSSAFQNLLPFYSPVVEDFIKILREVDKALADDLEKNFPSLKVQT
inactive: [1] 0.013 | crizotinib -0.129 | [2] 0.047 | [3] 0.008 | duvelisib 0.036 | gandotinib 0.022 | tozasertib -0.044 | [4] 0.019 | doramapimod -0.006 | ispinesib -0.049 | bafetinib -0.102 | [5] 0.047 | nilotinib -0.042 | [6] 0.161 | dasatinib -0.101 | [7] 0.246 | [8] -0.06 | [9] 0 | tipifarnib -0.053 | mubritinib 0.109
